From PubChem BioAssay come the findings set out here.

A short description of experiment [1]: compounds altering circadian rhythm period length – cell-based, LOPAC library, luminescence reporter (AID 2774).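 Further: values are relative to mean of DMSO wells on each plate.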 Particulars: circadian reporter cells, at 7 µM, actives lie on both sides.
For experiment [2], the system named is Hepatitis C virus NS3 helicase. In words: blockers of NS3h binding to ssDNA – biochemical, fluorescence polarization, LOPAC1280 library, primary screen (AID 687035; in the data active means inhibition above about 37%). Particulars: Purified HCV NS3 helicase, Cy5-dT15 ssDNA binding fluorescence polarization; stronger effect = higher value; concentration not given here. (In general: In fluorescence polarisation assays a small probe gives low polarisation when free and higher when bound to something large.)

A short description of experiment [3]: compounds altering Cy5-DNA-NS3h complex signal – biochemical, LOPAC1280, artefact control for HCV NS3 helicase inhibitor project (AID 687037). Particulars: Cy5-DNA-NS3h complex fluorescence interference counterscreen. (The purpose of a counterscreen is to sort out artefacts and off-target activity.)
Experiment [4] relates to Aerobactin synthetase IucA (Klebsiella pneumoniae, hypervirulent). As to the kind of experiment: biochemical IucA inhibition screen of LOPAC library by absorbance (AID 1346212).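 Further: 100% = no compound wells and 0% = no enzyme wells.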 Particulars: IucA enzyme assay, absorbance (OD) readout; stronger effect = lower value;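 tested at 8 µM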.
A short description of experiment [5]: viability loss with induced miR-34 in A549 – imaging, A549 dox-inducible miR-34, nuclei and caspase counts, primary screen (AID 1347080;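 active means compounds whose cell count with miR-34 switched on is under 0.7 times the count with it off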). Particulars: A549 miR-34 inducible, Hoechst nuclei count, 48 h.
Experiment [6] in a line: blockers of cellular phospholipid synthesis – cell-based, LOPAC library, screen 4, primary screen (AID 1347384). Particulars: animal cells, phospholipid biosynthesis inhibition screen; at 10 µM.
A short description of experiment [7]: galactose survival enhancers in mitochondrial complex I cybrids – cell-based, galactose medium, ATP luminescence, primary screen (AID 1645843;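 active means z-score of at least 1.8 in each of two replicates, scored against plate mean and spread of sample wells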;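 further: positive z means more ATP and so rescue of galactose-driven cybrid death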). Particulars: complex I mutant cybrid cells, 72 h, stronger effect = higher value.
[8] abbreviates: measured here: relative caspase fold change +Dox/-Dox.
Setting [9] is: measured here: total cells with miR-34 induction, stronger effect = lower value.
Where [10] appears, read: measured here: total cells without miR-34 induction.

By inhibition is commonly meant the drop in the measured response relative to a control, in per cent. In general, remaining activity refers to the signal under treatment as a percentage of the control signal.

The source made the active and inactive calls. Unless noted, how the calls were made is not given here.

For the compound `Clc1ccc(N2CC3CCC(C2)N3)nn1`, the period change in experiment [1] is -0.11 h (inactive). Besides, the inhibition in experiment [2] was -5% (inactive). For the same compound, in experiment [3], the fluorescence ratio (interference) is 1 (inactive). Also, the remaining activity in experiment [4] was 90.4% (inactive). The fold change is 1 (inactive) in experiment [5] (stronger effect = lower value) and 1.13 in experiment [5] (setting [8]). The cell count in experiment [5] (setting [9]) and in experiment [5] (setting [10]) was 10400 throughout. The compound was called inactive in experiment [6]. Moreover, in experiment [7], the z-score is -0.28 (inactive).
Turning to `C[C@H](N)CN1CCc2ccc(Br)cc21`, the period change in experiment [1] is 0.205 h (inactive). Also, in experiment [2], the inhibition was -3% (inactive). Besides, in experiment [3], the fluorescence ratio (interference) was 1 (inactive). The remaining activity in experiment [4] is 115% (inactive). Further, the fold change was 1.19 (inactive) in experiment [5] (stronger effect = lower value) and 0.954 in experiment [5] (setting [8]). Moreover, the cell count in experiment [5] (setting [9]) was found to be 9010; in experiment [5] (setting [10]), 7600. In addition, the result in experiment [6] was inactive. Moreover, the z-score in experiment [7] was -0.65 (inactive).
For the compound `CCCN1CCC[C@H](c2cccc(O)c2)C1`, the period change in experiment [1] is -0.035 h (inactive). Moreover, the inhibition in experiment [2] is -3% (inactive). The fluorescence ratio (interference) in experiment [3] was 1 (inactive). Besides, the remaining activity in experiment [4] was 98.7% (inactive). Besides, the fold change in experiment [5] (stronger effect = lower value) was 1 (inactive); in experiment [5] (setting [8]), 1.94. Further, the figures for the cell count in experiment [5] (setting [9]) and in experiment [5] (setting [10]) were 9710 and 9700, respectively. Further, in experiment [6], the compound was classed as inactive. Further, the z-score in experiment [7] was 0.32 (inactive).
With `CN1CCc2cccc(Cl)c2CC1`, the period change in experiment [1] is 0.06 h (inactive). In experiment [2], the inhibition was -4% (inactive). In experiment [3], the fluorescence ratio (interference) is 1 (inactive). The remaining activity in experiment [4] is 114% (inactive). The results for the fold change in experiment [5] (stronger effect = lower value) and in experiment [5] (setting [8]) were 1.03 (inactive) and 1.41, respectively. The cell count in experiment [5] (setting [9]) was 9920; in experiment [5] (setting [10]), 9620. Also, in experiment [6], the compound was classed as inactive. For the same compound, the z-score in experiment [7] is 0.41 (inactive).
For `CCCN(CCC)CCc1ccc(O)c(O)c1`, the period change in experiment [1] is -0.225 h (inactive). The inhibition in experiment [2] was 0% (inactive). Moreover, the fluorescence ratio (interference) in experiment [3] was 1 (inactive). Also, the remaining activity in experiment [4] was 95.7% (inactive). The values for the fold change in experiment [5] (stronger effect = lower value) and in experiment [5] (setting [8]) were 0.99 (inactive) and 0.931, respectively. The cell count in experiment [5] (setting [9]) was determined as 10100; in experiment [5] (setting [10]) it was 10200. In experiment [6], the compound was classed as inactive. Besides, the z-score in experiment [7] is 0.465 (inactive).
Consider `CCCn1c(=O)c2[nH]c(C3CCCC3)nc2n(CCCOC(=O)c2ccc(S(=O)(=O)F)cc2)c1=O`, for which the period change in experiment [1] is -0.07 h (inactive). Besides, in experiment [2], the inhibition was -3% (inactive). For the same compound, the fluorescence ratio (interference) in experiment [3] is 1 (inactive). In addition, the remaining activity in experiment [4] is 102% (inactive). Further, the fold change in experiment [5] (stronger effect = lower value) was 0.972 (inactive); in experiment [5] (setting [8]), 1.12. Further, the cell count in experiment [5] (setting [9]) worked out at 6100; in experiment [5] (setting [10]) it was 6280. In experiment [6], the compound was classed as inactive. For the same compound, the z-score in experiment [7] is -0.865 (inactive).
Take `O=S1(=O)N(CCN2CC=C(c3c[nH]c4cc(F)ccc34)CC2)c2cccc3c2N1CCC3`: in experiment [1], the period change was 0.13 h (inactive). Moreover, in experiment [2], the inhibition was 0% (inactive). Further, in experiment [3], the fluorescence ratio (interference) is 1 (inactive). Further, in experiment [4], the remaining activity is 123% (inactive). Besides, the fold change in experiment [5] (stronger effect = lower value) was 1.01 (inactive); in experiment [5] (setting [8]), 0.783. Besides, the figures for the cell count in experiment [5] (setting [9]) and in experiment [5] (setting [10]) were 5470 and 5400, respectively. For the same compound, in experiment [6], the call was inactive. Further, the z-score in experiment [7] is -1.29 (inactive).
For `CC(C)NC(C)Cc1ccc(I)cc1` (stereo not given), the period change in experiment [1] is 0.04 h (inactive). Also, the inhibition in experiment [2] is -1% (inactive). Besides, the fluorescence ratio (interference) in experiment [3] was 1 (inactive). In experiment [4], the remaining activity is 108% (inactive). The values for the fold change in experiment [5] (stronger effect = lower value) and in experiment [5] (setting [8]) were 1.08 (inactive) and 0.905, respectively. The cell count in experiment [5] (setting [9]) turned out to be 10800; in experiment [5] (setting [10]) it was 10000. Also, in experiment [6], the compound was classed as inactive. The z-score in experiment [7] was -0.22 (inactive).
Consider `Cc1sc2ccccc2c1CC1=NCCN1`, for which the period change in experiment [1] was 0.055 h (inactive). Further, the inhibition in experiment [2] is -3% (inactive). Further, the fluorescence ratio (interference) in experiment [3] was 0.9 (inactive). Also, in experiment [4], the remaining activity is 99.1% (inactive). For the same compound, the fold change in experiment [5] (stronger effect = lower value) is 1.03 (inactive); in experiment [5] (setting [8]), 1.95. The cell count came to 9870 in experiment [5] (setting [9]) and 9550 in experiment [5] (setting [10]). Moreover, in experiment [6], the compound was classed as inactive. For the same compound, the z-score in experiment [7] was -0.09 (inactive).
